The structures appear in SMILES notation. The panel holds about 83,000 compounds, 20% with a hit somewhere; the sample as a whole holds those more often.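 A percent growth of 40 corresponds to 60% growth inhibition; 0 means no net growth; -100 means all cells died. Active threshold: below 10.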 Unmarked numbers belong to inactive results. The source made the active and inactive calls.

The experiment has as its system MCF7 breast. Kind of experiment: NCI-60 one-dose screen, 48 h (100 = growth as untreated, 0 = no growth, -100 = all killed). As to conditions: 10 µM unless noted. As for the experimental part: Growth inhibition of the MCF7 human tumor cell line is measured as a screen for anti-cancer activity. Cells are grown in 96 well plates and exposed to the test compound for 48 hours. Compounds are tested at a single concentration, which is 10^-5 M for most compounds. The reported endpoint is percent growth (GI% or GIPRCNT), where numbers from 0 - 100% represent growth inhibition, and numbers from -100% - 0 represent cell death. For example, a value of 40 represents 60% growth inhibition. A value of 0 means no net growth occurred over the course of the experiment. A value of -40 indicates 40% of cells at the beginning of the experiment died by the end of the experiment. A value of -100 means all cells are dead at the end of the experiment.
NCI-60 Human Tumor Cell Lines Screen was performed using the standard one-dose NCI protocol, which is described in more detail at https://dtp.cancer.gov/discovery_development/nci-60/default.htm.
Compounds with GIPRCNT values below 10 were considered active. Activity score was based on GIPRCNT using the following formula: […]
Score is 0 for GIPRCNT values of 100 or above, 50 for GIPRCNT values of 0, and 100 for GIPRCNT values of -100.
With `Nc1cc2c(cc1N)-c1cc(N)c(N)cc1C2`, the growth was 93.5%.

With `Cc1nc(Nc2cccnc2)sc1C(=O)/C=C/c1ccc(F)cc1`, the growth was 14.2%.

Turning to `COc1cc(OC)c(C(=O)/C=C/c2ccc(C(F)(F)F)cc2)c(OC)c1`, the growth is 19.7%.

Turning to `COc1cc(NC(=O)CSc2nc3ccc(C)cc3c(=O)n2-c2ccccc2)cc(OC)c1OC`, the growth is 91.1%.

As for `O=C(CSc1nc(-c2ccc(Cl)cc2)cn1-c1ccc(Cl)cc1)c1ccc(Br)cc1`, the growth was 83.9%.

With `Cc1cc(Nc2nc(C(=O)Nc3ccccc3)nc3ccccc23)n[nH]1`, the growth was 72.1%.

As for `COC1=CC(c2ccc[nH]2)=N/C1=C\c1[nH]c(C)c(C(=O)CCC(=O)Oc2ccc3c(c2)CCC2C3CC[C@]3(C)[C@@H](O)CC[C@@H]23)c1C` (stereo not given in full), the growth is 13.6%.

For the molecule `CC(=O)c1cc(C(=O)c2ccc3c(c2)Sc2ccccc2N3)c2cc(C)ccn12`, the growth is 10.8%.

On to `CN(C)c1ncc(-c2ccc(C(F)(F)F)cc2)c(NC2CCCCCC2)n1`, for which the growth is 41.2%.

On to `c1ccc([P+](CCC[P+](c2ccccc2)(c2ccccc2)c2ccccc2)(c2ccccc2)c2ccccc2)cc1`, for which the growth was 59%.

As to `CCC1CCc2nc3sc(C(=O)Nc4ccccc4F)c(N)c3cc2C1` (stereo not given), the growth is 18.9%.

As for `CCN(C(=O)c1cc2ncccc2[nH]1)[C@H]1CCC[C@@H](NCc2cccc(F)c2)C1`, the growth is 95.7%.

In the case of `CS(=O)(=O)N(c1cc(-c2ccc3ncnc(Nc4cccc(Cl)c4)c3c2)cnc1Cl)S(C)(=O)=O`, the growth was 4.87% (active).

Consider `CCc1c(C(=O)Nc2ccc3ccccc3c2)[nH]c(C)c1C(C)=O`, for which the growth was 84.6%.

`O=C(c1ccccc1)C(Cl)C(Cl)c1ccccc1` (stereo not given): the growth is 9.18% (active).

On to `COc1cc2c3c(c(=O)oc2cc1OS(=O)(=O)c1ccc(C(F)(F)F)cc1)CCCCC3`, for which the growth is 89.6%.

Consider `COc1ccc(NC(=O)CSc2nc3ccccc3c(=O)n2-c2ccccc2C(F)(F)F)c(OC)c1OC`, for which the growth was 97.8%.

Consider `Cc1cc2c(C(C)C)c(O)c(O)c(C=NCCCCC(=O)O)c2c(O)c1-c1c(C)cc2c(C(C)C)c(O)c(O)c(C=NCCCCC(=O)O)c2c1O`, for which the growth was 32.8%.

With `C[N+](C)(C)c1ccc(CC2c3ccccc3-c3ccccc32)cc1`, the growth is 84.1%.

Take `ClC1=C(Cl)C(Cl)=C(Cl)C1=Cc1ccc(Cl)cc1Cl`: the growth is 4.25% (active).

Regarding `COc1cc(OC)c(C(=O)/C=C/c2cccc(C#N)c2)c(OC)c1`, the growth is 15%.

For the molecule `COc1ccc(/C(=N/O)c2cc(F)c(F)c(OC)c2F)cc1O`, the growth is 18.7%.

For `Cc1ccnc2nc(C(=O)OCC(=O)Nc3ccc(-c4ccccc4)cc3)nn12`, the growth is 105%.

Regarding `COc1ccc2c(c1)C(C)Cc1c(N(C)C)ncnc1N2C` (stereo not given), the growth was 19.5%.

Turning to `O=c1[nH]c2ccccc2cc1-c1nnc(Cc2ccccc2)o1`, the growth is 20.5%.

As for `O=C1Nc2cc(Cl)ccc2Oc2cc(Oc3ccccc3)ccc21`, the growth was 29%.

With `COc1cc(C(=O)N2CCN(C(=O)c3ccco3)CC2)c(N)cc1OCc1ccccc1`, the growth was 93.1%.

On to `CC(=O)N1Cc2ccccc2C(C)Cc2cc(Cl)ccc21` (stereo not given), for which the growth was 102%.

Take `Cc1oc2ncnc(Nc3ccccc3)c2c1C(=O)NCCO`: the growth is 98.6%.

For `Nc1c(C(=O)Nc2c(Cl)cccc2Cl)sc2nc3c(cc12)CCCCC3`, the growth was 18.4%.

In the case of `c1ccc2nc(-c3ccc4ccccc4n3)ccc2c1`, the growth was 61.8%.

With `COc1ccc(/C=C/C(=O)c2cc(OC)c(OC)c(OC)c2)cc1OCc1cn(Cc2ccc(F)cc2)nn1`, the growth is 13%.

As to `COc1cc(CCn2nnc3c(NCCCCO)ncnc32)cc(OC)c1`, the growth is 99.6%.

Turning to `CC[C@H](C)[C@H]1NC(=O)[C@@H](N[C@](C)(O)[C@@H](N)CC(C)C)[C@@H](C)OC(=O)[C@H](Cc2ccc(OC)cc2)N(C)C(=O)[C@@H]2CCCN2C(=O)[C@H](CC(C)C)NC(=O)[C@@H](C)C(=O)[C@H](C(C)C)OC(=O)C[C@@H]1O`, the growth is 2.76% (active).

As to `O=S(=O)(NCCCNc1nccc(-c2c(-c3ccccc3)nc3sccn23)n1)c1ccc(F)cc1`, the growth was 31.6%.

Consider `Nc1c(C(=O)Nc2cccc(C(F)(F)F)c2)sc2nc3c(cc12)CCCCC3`, for which the growth was 29.5%.

As for `O=C(O)Cc1ccc2c(c1)Cc1cccnc1O2`, the growth was 94.6%.

On to `O=C1NCC(c2cc3ccccc3[nH]c2=O)Nc2ccccc21` (stereo not given), for which the growth was 103%.

As for `COc1ccc(C2SCC(=O)N2NC(=O)c2ccc(NC(=O)c3ccccn3)cc2)cc1OC` (stereo not given), the growth was 104%.

Consider `CCC(c1ccc(OC)cc1)C(CC)c1ccc(OCC[N+](C)(C)C)cc1` (stereo not given), for which the growth was 56.9%.

Values taken from PubChem BioAssay (NCI).
